PAFAH1B2 inh = inhibitors of human PAFAH1B2 | recombinant PAFAH1B2, FP-rhodamine activity probe, fluorescence polarization | P68402 | inhibition, % at 3.39 µM | actives 1.2% (n = 340,000);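 active = inhibition above the mean of all tested compounds plus 3 SD, cut at about 24% in these data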
PAFAH2 FP inh = inhibitors of human PAFAH2; inhibition, % at 3.39 µM; recombinant PAFAH2, FP-rhodamine activity probe, fluorescence polarization; actives 0.99% (n = 340,000);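 active = inhibition above the mean over all tested compounds plus 3 SD, cut at about 30% in these data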;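 also: inhibitors block probe labeling of enzyme so polarization drops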
pPAFAH inh = inhibitors of human plasma PAF acetylhydrolase (pPAFAH); recombinant pPAFAH, FP-rhodamine probe fluorescence polarization; inhibition, % at 3.39 µM; actives 1.5% (n = 330,000); Q13093;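 active = inhibition above the mean inhibition across the screen plus 3 SD, cut at about 25% in these data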;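 also: inhibitors block binding of the rhodamine activity-based probe so polarization drops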
EBNA-1 inh = blocks EBNA-1 binding to DNA | EBNA-1 DNA binding, fluorescence polarization | inhibition, % at 14.8 µM | actives 0.34% (n = 300,000); in the data active = inhibition above about 28%
ZTA counter = counter-screen for EBNA-1 inhibitors: inhibitors of Epstein-Barr virus ZTA; ZTA-DNA binding, fluorescence polarization; inhibition, % at 11 µM; actives 0.15% (n = 320,000); in the data active = inhibition above about 33%
Target sequence (P03206 whole entry, looked up): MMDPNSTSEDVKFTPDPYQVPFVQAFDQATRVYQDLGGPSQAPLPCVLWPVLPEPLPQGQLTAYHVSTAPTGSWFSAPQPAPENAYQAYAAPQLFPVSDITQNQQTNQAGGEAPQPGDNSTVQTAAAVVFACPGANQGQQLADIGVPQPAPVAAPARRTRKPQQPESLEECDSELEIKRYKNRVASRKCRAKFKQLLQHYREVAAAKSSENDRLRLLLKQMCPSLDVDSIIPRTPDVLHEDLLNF
PAFAH1B3 FP inh = inhibitors of human PAFAH1B3. AID 492972. recombinant PAFAH1B3, FP-rhodamine probe, fluorescence polarization. inhibition, % at 3.39 µM. actives 0.28% (n = 340,000);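 active = inhibition above the screen-wide average of all tested compounds plus 3 SD, cut at about 25% in these data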
Large screens that a line does not name were inactive. Shown are actives, neighbours in structure and some others; about 2.9% of the full set was active somewhere.

O=C(CCl)N1CCN2C(=O)c3ccccc3C12c1ccc(Cl)cc1 (configuration not stated)	none
O=C1CCc2cc(S(=O)(=O)N3CCCCC3)cc3c2N1CC3	none
CN(C)S(=O)(=O)c1ccc(C(=O)NNc2nc(-c3ccccc3)c3cc(Br)ccc3n2)cc1	pPAFAH inh 30
O=C(O)COc1ccccc1C(Nc1ccccn1)c1cc(Cl)c2cccnc2c1O (configuration not stated)	pPAFAH inh 32
CCC(C)(C)NC(=O)C(c1cccc(OC)c1OC)N(CCOC)C(=O)CCC(=O)Nc1cc(C)on1 (configuration not stated)	none
C=CCn1c(SCC(=O)c2ccc(O)c(O)c2)nnc1-c1ccc(C)cc1	pPAFAH inh 27.7 (no result: EBNA-1 inh)
CC(C)(C)c1nc(C(C)(C)C)c(Br)c(=O)[nH]1	none
CC(C)(CO)NCc1cccc(OCc2ccc(Cl)cc2)c1	none
Cc1ccc(C(=O)N2CCCC(CCC(=O)N3CCN(c4ccccn4)CC3)C2)s1 (configuration not stated)	pPAFAH inh 30
Cc1cc(C)c(S(=O)(=O)N2CCCC(C(=O)NCc3ccncc3)C2)c(C)c1 (configuration not stated)	none
Cc1ccc(S(=O)(=O)N2CCOCC2)cc1NC(=O)COC(=O)c1cnc(Cl)c(Cl)c1	none (no result: pPAFAH inh, EBNA-1 inh, ZTA counter)
c1ccc(-c2cc(-c3ccc(N4CCOCC4)cc3)nc3ccccc23)cc1	pPAFAH inh 30
O=C(Nc1ccc(S(=O)(=O)Nc2nccs2)cc1)c1nn(-c2ccccc2)ccc1=O	pPAFAH inh 25
O=c1[nH]c(NCCO)nc2c1C1(CCCC1)Cc1ccccc1-2	PAFAH1B2 inh 34.1
CCN(CC)c1ccc(N=Cc2cc(Br)ccc2O)cc1	EBNA-1 inh 126, ZTA counter 184
COc1cccc2c1C(=O)c1c(O)c3c(c(O)c1C2=O)CC(O)(C(=O)CO)CC3OC1CC(N(C)C)C(O)C(C)O1 (configuration not stated)	PAFAH1B2 inh 61, PAFAH2 FP inh 60, PAFAH1B3 FP inh 47 (no result: pPAFAH inh, EBNA-1 inh, ZTA counter)
COc1cc(C(=O)OCC(=O)NCCC2=CCCCC2)cc(OC)c1OC	none (no result: pPAFAH inh, EBNA-1 inh, ZTA counter)
CN(CC(=O)Nc1ccc(F)cc1)C(=O)CSc1nnc(Cc2ccccc2)o1	none (no result: EBNA-1 inh, ZTA counter)
CCCCOc1ccc(CNC(=O)NS(=O)(=O)c2ccc(OCC(C)C)cc2)cc1	PAFAH1B2 inh 59
O=C(NC1CCCCC1)c1c(O)nc2sccn2c1=O	none
O=C1c2nc3cc(-c4ccco4)[nH]n3c(=O)c2CN1C1CCCCC1	none (no result: PAFAH1B2 inh, PAFAH2 FP inh, PAFAH1B3 FP inh)
CCOC(=O)N/N=C/c1ccc(OCCSc2ccc(Cl)cc2)c(OC)c1	pPAFAH inh 34
COCc1ccc(-c2ccc3c(c2)c(C#Cc2ccsc2)c(-c2cc(OC)cc(OC)c2)n3C)cc1	none (no result: EBNA-1 inh)
CN(CCCC(=O)N1CCN(c2ncccn2)CC1)S(=O)(=O)c1ccc(F)cc1	none (no result: EBNA-1 inh, ZTA counter)
Cc1cc(C)cc(OCC(=O)OCC(=O)NC2CC2)c1	pPAFAH inh 27 (no result: EBNA-1 inh, ZTA counter)
COc1ccccc1/C=C/C(=O)NCCc1ccccn1	none
COC(=O)CCCC1=CC2=CC(=O)C(C)(OC(=O)c3ccco3)C(=O)C2=CO1 (configuration not stated)	pPAFAH inh 47 (no result: PAFAH1B2 inh, PAFAH2 FP inh, PAFAH1B3 FP inh)

High-throughput results as filed in PubChem BioAssay.
